Screening results: PubChem BioAssay, Sanford-Burnham Center for Chemical Genomics
DUSP3 inh – VHR1 (DUSP3) phosphatase inhibition; inhibition, % at 20 µM; recombinant VHR phosphatase, colorimetric substrate read-out; 0.7% of 50,000 active; in the data active = inhibition above about 60%
Target sequence (P51452 whole entry, looked up): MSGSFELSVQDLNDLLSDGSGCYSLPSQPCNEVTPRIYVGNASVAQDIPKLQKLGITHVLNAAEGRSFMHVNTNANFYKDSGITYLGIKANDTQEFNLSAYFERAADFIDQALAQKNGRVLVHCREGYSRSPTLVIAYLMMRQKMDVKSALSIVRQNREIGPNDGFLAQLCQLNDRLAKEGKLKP
* marks the source's active call; other numbers are inactive results. The full list was thinned out, with hits kept by preference.

SMILES	DUSP3 inh
Cc1ccccc1NC(=O)c1c(NC(=O)C(C)(C)C)sc2c1CCCC2	-2
Cc1cc(/C=C2/SC(=S)NC2=O)c(C)n1-c1cccc(Cl)c1	95*
O=C(Nc1cccc2ccccc12)C1(c2ccccc2)CC1(Cl)Cl (stereo not drawn)	118*
NC(=O)c1ccc(NC(=S)Nc2ccccc2)cc1	5
O=C(Nc1ccccc1F)C1(c2ccccc2)CC1(Cl)Cl (stereo not drawn)	5
CC(NC(=O)Cc1ccccc1)c1ccc(Cl)c(Cl)c1 (stereo not drawn)	-20
O=C(/C=C/c1ccco1)Nc1ccc(-c2nc3ccccc3s2)c(O)c1	75*
Nc1cccc(-c2cc(C(=O)O)c3ccccc3n2)c1	0
CC1=C(C(=O)OC(C)C)C(c2cccc(Br)c2)NC(=O)N1 (stereo not drawn)	-14
COC(=O)c1ccc(COc2ccc3c(-c4ccccc4)cc(=O)oc3c2C)cc1	-7
CC(=O)c1cc(NS(=O)(=O)c2ccc(C)cc2)ccc1O	14
CCC1=NN2C(=N)/C(=C/c3ccc(-c4ccc(C)c(Cl)c4)o3)C(=O)N=C2S1	5
C=CCSC1=C(C#N)C2(CCCCC2)C(C#N)C(=O)N1 (stereo not drawn)	0
O=C(NCCc1ccccc1)C(=O)NC1CCCC1	-22
NC(=O)C(=O)Nc1cccc2ccccc12	0
Cc1ccccc1CN1CCN(Cc2ccc(F)cc2)CC1	10
CCOC(=O)C1=NNC(C(=O)c2ccccc2)C1c1cccc(Br)c1 (stereo not drawn)	37
Cc1ccc2c(c1)NC(c1ccc3c(c1)OCO3)C1=C(CC(c3ccccc3)CC1=O)N2 (stereo not drawn)	118*
CSCCC(C(=O)O)N1C(=O)/C(=C\c2ccc(-c3ccc([N+](=O)[O-])cc3)o2)SC1=S (stereo not drawn)	81*
CCc1ccc(C2Nc3ccccc3NC3=C2C(=O)CC(c2ccc(OC)c(OC)c2)C3)cc1 (stereo not drawn)	115*
OCc1nc2ccccc2n1Cc1ccc2ccccc2c1	14
Nc1c(C(=O)NCc2cccnc2)sc(=S)n1-c1ccccc1	91*
Cc1n[nH]c(C)c1Sc1ccccc1N=Cc1ccccc1	-8
CC1CCc2c(sc3nc(-c4ccccc4)oc(=O)c23)C1 (stereo not drawn)	-29
Cc1cc(C)n(-c2cc(NCCO)nc(-c3ccc(Br)cc3)n2)n1	-87
SMILES	DUSP3 inh
CCOC(=O)C(=O)Nc1cccc([N+](=O)[O-])c1C	1
Cn1cccc1/C=C1/C(=O)NC(=S)N(c2cccc(Cl)c2)C1=O	75*
O=C1NC(=S)S/C1=C\c1ccc(N2CCCCC2)c([N+](=O)[O-])c1	-37
CC(Oc1ccccc1)C(=O)N1CCN(c2ccc(F)cc2)CC1 (stereo not drawn)	-3
Cc1ccc(NC(=S)N/N=C2\CC(=O)CC(C)(C)C2)cc1	4
Cc1ccc2c(c1)NC(c1ccc(F)cc1)C1=C(CC(c3ccccc3)CC1=O)N2 (stereo not drawn)	-28
O=C(COc1ccc(Cl)cc1Cl)OCc1ccccc1	-7
COc1ccc(-c2cc(C(=O)NCCc3ccccc3)c3ccccc3n2)cc1OC	-12
COc1ccccc1NC(=O)c1c(N)sc2c1CCC2	-11
COc1ccc(C2CC(=O)C3=C(C2)Nc2ccccc2NC3c2cc3c(cc2Cl)OCO3)cc1 (stereo not drawn)	-17
O=C(NCCO)c1ccc(CSc2nc3sc4c(c3c(=O)[nH]2)CCCC4)cc1	-9
CCOc1cc(C2C(C(=O)OCC3CCCO3)=C(C)NC3=C2C(=O)CCC3)cc([N+](=O)[O-])c1O (stereo not drawn)	-12
Cc1cccc(NC(=O)C2C(c3ccccc3)=C2c2ccccc2)c1C	-2
COc1ccc(CC(=O)Nc2ccc(Br)cc2)cc1OC	-12
COC(=O)c1ccc(/C=C2\SC(=S)N(C(Cc3ccccc3)C(=O)O)C2=O)cc1 (stereo not drawn)	42
Cc1nc2cc(-c3cccc(Cl)c3)nn2c(C)c1Cl	-23
N#CC(C#N)=C1C(Cl)=C(Cl)c2ccccc21	66*
CCOc1ccccc1NC(=O)c1c(NC(=O)Cc2ccccc2)sc2c1CCCCC2	-23
CC(C)c1ccc(/C=C2\SC(=S)NC2=O)cc1	-15
Cc1ccccc1OCC(=O)Nc1ccc(Cl)c(C(F)(F)F)c1	-25
O=C1NC(=S)N(c2ccccc2)C(=O)/C1=C/c1cc(Cl)cc(Cl)c1O	18
CC(C)Oc1cccc(C(=O)Nc2ccc(F)c([N+](=O)[O-])c2)c1	-2
COc1ccc(C2CC(=O)C3=C(C2)Nc2ccccc2NC3c2coc3c(Cl)cc(Cl)cc3c2=O)cc1 (stereo not drawn)	105*
Cc1ccc(N=C(NO)C(=Nc2ccc(C)c(C)c2)NO)cc1C	-18
COc1ccc(N2C(=O)NC(=O)/C(=C/c3ccc(-c4ccc(C(=O)O)cc4)o3)C2=O)cc1	46
